Laboratory results: PubChem BioAssay AID1159580 (chemical genetic matrix, 2015)
“And” between values parts separate entries of the source, which are not always exact repeats. Equal values may be shown once. The whole screen tested about 5,500 compounds, of which about 2,000 (36%) were called active. Roughly 18% stayed inconclusive and do not appear here. Rule as the data show it: active = normalized growth mostly below about 0.91 (no sharp cut-off); inconclusive = no clear call, values can overlap the other calls; inactive = mostly above about 0.92. The list shows a part of the results.

Assay: chemical genetic growth profiling, strain panel (AID 1159580);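 also: tested at 20 µM; growth read once vehicle control cultures reached saturation at 30 °C; 1 = growth at the plate median or of vehicle wells; lower values mean less growth of the strain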
Details: S. cerevisiae deletion strains, growth OD

Measured: normalized growth

COc1ccc(C(=O)CC(=O)O)c2c1C=CC(C)(C)O2
inactive: locus YAL021C, strain ccr4, stronger effect = lower value 1 | locus YAL026C, strain drs2, stronger effect = lower value 1 | locus YAL030W, strain snc1, stronger effect = lower value 0.992 | locus YBL061C, strain skt5, stronger effect = lower value 0.999 | locus YBR009C, strain hhf1, stronger effect = lower value 1.01 | locus YBR021W, strain FUR4, stronger effect = lower value 0.986 | locus YBR023C, strain chs3, stronger effect = lower value 1.01 | locus YBR171W, strain sec66, stronger effect = lower value 0.986 | locus YBR229C, strain ROT2, stronger effect = lower value 0.983 | locus YBR231C, strain swc5, stronger effect = lower value 0.987 | locus YBR279W, strain paf1, stronger effect = lower value 1.01 | locus YCL011C, strain gbp2, stronger effect = lower value 1.01 | locus YCL016C, strain dcc1, stronger effect = lower value 1.02 | locus YCL029C, strain bik1, stronger effect = lower value 0.997 | locus YCL061C, strain MRC1, stronger effect = lower value 1 | locus YCL069W, strain vba3, stronger effect = lower value 1.01 | locus YCR088W, strain abp1, stronger effect = lower value 0.995 | locus YDL005C, strain med2, stronger effect = lower value 0.983 | locus YDL035C, strain GPR1, stronger effect = lower value 1.02 | locus YDL040C, strain nat1, stronger effect = lower value 1 | locus YDL074C, strain BRE1, stronger effect = lower value 1 | locus YDL101C, strain DUN1, stronger effect = lower value 1.01 | locus YDL185W, strain tfp1, stronger effect = lower value 0.988 | locus YDL192W, strain arf1, stronger effect = lower value 0.996 | locus YDR001C, strain nth1, stronger effect = lower value 0.995 | locus YDR069C, strain doa4, stronger effect = lower value 0.984 | locus YDR101C, strain arx1, stronger effect = lower value 0.995 | locus YDR137W, strain rgp1, stronger effect = lower value 1.03 | locus YDR150W, strain NUM1, stronger effect = lower value 0.999 | locus YDR159W, strain sac3, stronger effect = lower value 0.956 | locus YDR162C, strain NBP2, stronger effect = lower value 1.06 | locus YDR195W, strain ref2 0.962 | locus YDR297W, strain sur2, stronger effect = lower value 0.997 | locus YDR318W, strain mcm21, stronger effect = lower value 0.997 | locus YDR334W, strain swr1, stronger effect = lower value 0.997 | locus YDR335W, strain msn5, stronger effect = lower value 1.01 | locus YDR388W, stronger effect = lower value 1.01 | locus YDR392W, strain spt3, stronger effect = lower value 0.96 | locus YDR502C, strain sam2, stronger effect = lower value 1.02 | locus YEL003W, strain gim4, stronger effect = lower value 0.999 | locus YEL037C, strain rad23, stronger effect = lower value 0.999 | locus YEL061C, strain CIN8, stronger effect = lower value 0.998 | locus YER015W, strain faa2, stronger effect = lower value 1.01 | locus YER016W, strain bim1, stronger effect = lower value 0.99 | locus YER110C, stronger effect = lower value 0.977 | locus YER111C, strain swi4, stronger effect = lower value 1 | locus YER155C, strain BEM2 (second series), stronger effect = lower value 0.99 | locus YER155C, strain BEM2, stronger effect = lower value 0.983 | locus YER167W, strain BCK2, stronger effect = lower value 0.993 | locus YFR010W, strain ubp6, stronger effect = lower value 0.994 | locus YGL078C, strain dbp3, stronger effect = lower value 0.994 | locus YGL086W, strain mad1, stronger effect = lower value 0.99 | locus YGL167C, strain pmr1, stronger effect = lower value 0.994 | locus YGL173C, strain kem1, stronger effect = lower value 0.99 | locus YGL227W, strain vid30, stronger effect = lower value 0.981 | locus YGL240W, strain doc1, stronger effect = lower value 1.02 | locus YGL248W, strain PDE1, stronger effect = lower value 1 | locus YGL253W, strain hxk2, stronger effect = lower value 1 | locus YGR078C, strain PAC10, stronger effect = lower value 1.03 | locus YGR135W, strain pre9, stronger effect = lower value 0.992 | locus YGR252W, strain gcn5, stronger effect = lower value 0.979 | locus YHR013C, strain ard1, stronger effect = lower value 1.02 | locus YHR027C, strain rpn1, stronger effect = lower value 0.982 | locus YHR030C, strain SLT2, stronger effect = lower value 0.997 | locus YHR079C, strain IRE1 (second series), stronger effect = lower value 0.991 | locus YHR079C, strain IRE1, stronger effect = lower value 0.987 | locus YHR094C, strain hxt1, stronger effect = lower value 1 | locus YHR129C, strain ARP1, stronger effect = lower value 0.998 | locus YHR142W, strain chs7, stronger effect = lower value 1 | locus YHR200W, strain rpn10, stronger effect = lower value 0.987 | locus YIL066C, strain RNR3, stronger effect = lower value 1.02 | locus YIL073C, strain SPO22, stronger effect = lower value 1.04 | locus YIL125W, strain kgd1, stronger effect = lower value 1.01 | locus YIR030C, strain dcg1, stronger effect = lower value 0.993 | locus YJL092W, strain hpr5, stronger effect = lower value 1 | locus YJL095W, strain BCK1 (second series), stronger effect = lower value 0.99 | locus YJL095W, strain BCK1, stronger effect = lower value 1.05 and 1.08 | locus YJL115W, strain asf1, stronger effect = lower value 1 | locus YJL129C, strain trk1, stronger effect = lower value 1 | locus YJL134W, strain LCB3, stronger effect = lower value 0.995 | locus YJL154C, strain vps35, stronger effect = lower value 0.996 | locus YJL164C, strain tpk1, stronger effect = lower value 1.01 | locus YJL166W, strain qcr8, stronger effect = lower value 1 | locus YJL168C, strain set2, stronger effect = lower value 0.998 | locus YJL187C, strain SWE1 (second series), stronger effect = lower value 1.02 | locus YJL187C, strain SWE1, stronger effect = lower value 1.01 | locus YJR043C, strain POL32, stronger effect = lower value 1.04 | locus YJR066W, strain TOR1, stronger effect = lower value 0.949 | locus YJR075W, strain HOC1, stronger effect = lower value 1.02 | locus YKL009W, strain mrt4, stronger effect = lower value 1.03 | locus YKL068W, stronger effect = lower value 0.992 | locus YKL085W, strain MDH1 (second series), stronger effect = lower value 1 | locus YKL085W, strain MDH1, stronger effect = lower value 1 | locus YKL160W, strain elf1, stronger effect = lower value 1.01 | locus YKL190W, strain CNB1, stronger effect = lower value 0.994 | locus YKR001C, strain vps1, stronger effect = lower value 0.994 | locus YKR026C, strain gcn3, stronger effect = lower value 0.995 | locus YKR091W, strain srl3, stronger effect = lower value 0.997 | locus YLL001W, strain dnm1, stronger effect = lower value 1.01 | locus YLL026W, stronger effect = lower value 1 | locus YLL041C, strain sdh2, stronger effect = lower value 1.01 | locus YLR027C, strain aat2, stronger effect = lower value 1.01 | locus YLR039C, strain RIC1, stronger effect = lower value 1.08 | locus YLR058C, strain SHM2, stronger effect = lower value 0.996 | locus YLR102C, strain apc9, stronger effect = lower value 0.992 | locus YLR113W, strain HOG1, stronger effect = lower value 1.07 | locus YLR221C, strain rsa3, stronger effect = lower value 0.99 | locus YLR258W, strain gsy2, stronger effect = lower value 1 | locus YLR262C, strain YPT6 (second series), stronger effect = lower value 1.03 | locus YLR262C, strain YPT6, stronger effect = lower value 1.06 | locus YLR268W, strain sec22, stronger effect = lower value 1.01 | locus YLR320W, strain mms22, stronger effect = lower value 0.987 | locus YLR330W, strain CHS5, stronger effect = lower value 0.995 | locus YLR342W, strain FKS1 (second series), stronger effect = lower value 1 | locus YLR342W, strain FKS1, stronger effect = lower value 0.999 | locus YLR357W, strain rsc2, stronger effect = lower value 0.959 | locus YLR370C, strain arc18, stronger effect = lower value 1.03 | locus YLR371W, strain rom2, stronger effect = lower value 0.997 | locus YLR384C, strain iki3, stronger effect = lower value 0.99 | locus YLR418C, strain cdc73, stronger effect = lower value 0.998 | locus YML016C, strain PPZ1, stronger effect = lower value 0.99 | locus YML032C, strain rad52, stronger effect = lower value 1 | locus YML120C, strain ndi1, stronger effect = lower value 1.01 | locus YML124C, strain tub3, stronger effect = lower value 0.997 | locus YMR058W, strain fet3, stronger effect = lower value 1.01 | locus YMR078C, strain ctf18, stronger effect = lower value 0.977 | locus YMR125W, strain sto1, stronger effect = lower value 0.994 | locus YMR129W, stronger effect = lower value 1 | locus YMR205C, strain PFK2, stronger effect = lower value 1.01 | locus YMR223W, strain ubp8, stronger effect = lower value 1.01 | locus YMR231W, strain pep5, stronger effect = lower value 0.994 | locus YMR263W, strain SAP30, stronger effect = lower value 1.01 | locus YMR307W, strain GAS1, stronger effect = lower value 0.939 | locus YNL067W, strain RPL9B, stronger effect = lower value 1.04 | locus YNL071W, strain lat1, stronger effect = lower value 1.01 | locus YNL153C, strain GIM3, stronger effect = lower value 1.04 | locus YNL183C, strain NPR1, stronger effect = lower value 0.995 | locus YNL209W, strain ssb2, stronger effect = lower value 1.01 | locus YNL233W, strain BNI4, stronger effect = lower value 1.03 | locus YNL248C, strain rpa49, stronger effect = lower value 0.903 | locus YNL250W, strain rad50, stronger effect = lower value 0.981 | locus YNL271C, strain bni1, stronger effect = lower value 0.984 | locus YNL298W, strain CLA4, stronger effect = lower value 0.979 | locus YNL307C, strain MCK1, stronger effect = lower value 0.99 | locus YNL322C, strain KRE1 (second series), stronger effect = lower value 1.01 | locus YNL322C, strain KRE1, stronger effect = lower value 0.998 | locus YNR049C, strain mso1, stronger effect = lower value 1.02 | locus YNR052C, strain pop2, stronger effect = lower value 0.985 | locus YOL006C, strain TOP1, stronger effect = lower value 1.11 | locus YOL012C, strain htz1 0.738 | locus YOL147C, strain pex11, stronger effect = lower value 0.993 | locus YOR001W, strain rrp6, stronger effect = lower value 0.971 | locus YOR061W, strain CKA2, stronger effect = lower value 0.993 | locus YOR069W, strain VPS5, stronger effect = lower value 0.989 | locus YOR070C, strain gyp1, stronger effect = lower value 1 | locus YOR080W, strain dia2, stronger effect = lower value 0.994 | locus YOR083W, strain WHI5, stronger effect = lower value 1.01 | locus YOR106W, strain vam3, stronger effect = lower value 1.03 | locus YOR136W, strain idh2, stronger effect = lower value 0.985 | locus YOR144C, strain elg1, stronger effect = lower value 0.999 | locus YOR184W, strain ser1, stronger effect = lower value 1.03 | locus YOR231W, strain MKK1, stronger effect = lower value 0.994 | locus YOR265W, strain rbl2, stronger effect = lower value 1.02 | locus YOR270C, strain vph1, stronger effect = lower value 0.995 | locus YOR290C, strain snf2, stronger effect = lower value 0.997 | locus YOR316C, strain cot1, stronger effect = lower value 0.996 | locus YPL051W, strain arl3, stronger effect = lower value 1.01 | locus YPL078C, strain atp4, stronger effect = lower value 1.03 | locus YPL106C, strain sse1, stronger effect = lower value 0.987 | locus YPL240C, strain hsp82, stronger effect = lower value 0.999 | locus YPL241C, strain CIN2, stronger effect = lower value 0.996 | locus YPL256C, strain CLN2, stronger effect = lower value 0.997 | locus YPR119W, strain clb2, stronger effect = lower value 1 | locus YPR141C, strain kar3, stronger effect = lower value 0.991 | locus YPR163C, strain tif3, stronger effect = lower value 0.992 | locus YPR167C, strain met16, stronger effect = lower value 0.995 | strain wtn01, stronger effect = lower value 0.991
